The results in this text go back to PubChem BioAssay (NCI).

Compounds without any hit were thinned out: in the full panel of roughly 83,000, 20% have a hit.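 Cells were grown in 96-well plates and exposed to the test compound at a single concentration for 48 hours; results are reported as percent growth, with values below 10 considered active.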 A number with no mark means an inactive call. Active and inactive are the calls of the source.

Test systems include HCT-15 colon; HT29 colon; SNB-75 CNS; SNB-19 CNS; U251 CNS; PC-3 prostate; SK-MEL-5 melanoma; UACC-62 melanoma; LOX IMVI melanoma; SK-MEL-28 melanoma; SK-MEL-2 melanoma; EKVX NSCLC; SN12C renal; UO-31 renal; ACHN renal; CAKI-1 renal; A498 renal; CCRF-CEM leukemia; MOLT-4 leukemia.
Assay in all cases: NCI-60 one-dose screen, 48 h (100 = growth as untreated, 0 = no growth, -100 = all killed)
Conditions in all cases: 10 µM unless noted

For `CCOC(=O)c1cc2c(n1C)-c1nc(NC(C)=O)sc1CCC2`, the growth in the assay with HCT-15 colon was 88.3%; in the assay with HT29 colon, 88%; in the assay on SNB-75 CNS, 71.4%; in the assay on SNB-19 CNS it was 83.6%; in the assay on U251 CNS, 78.2%; with PC-3 prostate, 51%. The growth is 80.4% with SK-MEL-5 melanoma; 69.5% in the assay with UACC-62 melanoma; 79.6% with LOX IMVI melanoma; 107% in the assay with SK-MEL-28 melanoma; 89.9% in the assay on SK-MEL-2 melanoma; 60.7% with EKVX NSCLC. Besides, the growth in the assay with SN12C renal is 81.9%; in the assay on UO-31 renal it was 43.2%; in the assay with ACHN renal, 86.7%; in the assay on CAKI-1 renal it was 76.4%; in the assay with A498 renal it was 53.2%; with CCRF-CEM leukemia it was 73.8%. Besides, the growth in the assay on MOLT-4 leukemia was 81.6%.
Take `N#Cc1c(-c2ccccc2)[nH]c2ncc(-c3ccccc3)n2c1=O`: the growth is 93.5% with HCT-15 colon; 106% with HT29 colon; 78.8% in the assay on SNB-75 CNS; 105% in the assay on SNB-19 CNS; 93.1% in the assay with U251 CNS; 74.6% in the assay with PC-3 prostate. Also, the growth in the assay on SK-MEL-5 melanoma is 87.7%; with UACC-62 melanoma it was 87.8%; with LOX IMVI melanoma, 86.8%; in the assay on SK-MEL-28 melanoma, 102%; in the assay on SK-MEL-2 melanoma, 72.9%; with EKVX NSCLC, 75.3%. In addition, the growth was 99.5% in the assay with SN12C renal; 65.4% in the assay on UO-31 renal; 83.4% in the assay on ACHN renal; 83.4% in the assay with CAKI-1 renal; 104% in the assay with CCRF-CEM leukemia; 101% with MOLT-4 leukemia.
Regarding `CS(=O)(=O)Nc1cncc(-c2ccc3ncnc(Nc4cncc(Cl)c4)c3c2)c1`, the growth is 92.9% in the assay with HCT-15 colon; 80% in the assay on HT29 colon; 82.4% in the assay on SNB-75 CNS; 68.2% with SNB-19 CNS; 59.2% in the assay with U251 CNS; 84.7% with PC-3 prostate. Further, the growth in the assay with SK-MEL-5 melanoma was 95.4%; with UACC-62 melanoma, 69.6%; in the assay with LOX IMVI melanoma, 79.7%; with SK-MEL-28 melanoma, 81.6%; with SK-MEL-2 melanoma it was 67.6%; with EKVX NSCLC, 96.1%. Also, the growth is 84.3% in the assay on SN12C renal; 77.7% in the assay on UO-31 renal; 96% in the assay on ACHN renal; 94.9% in the assay on CAKI-1 renal; 70.5% with A498 renal; 35.7% in the assay with CCRF-CEM leukemia. The growth with MOLT-4 leukemia was 78.4%.
Turning to `CCN1CCN(C(=O)[C@]23CCC(C)(C)C[C@@H]2C2=CC[C@@H]4[C@@]5(C)CCC(=O)C(C)(C)[C@@H]5CC[C@@]4(C)[C@]2(C)CC3)CC1`, the growth in the assay on HCT-15 colon is 33.6%; in the assay with HT29 colon, 8.29% (active); in the assay with SNB-75 CNS, 15.6%; in the assay on SNB-19 CNS, 71.1%; with U251 CNS it was 46.8%; in the assay with PC-3 prostate it was 26.1%. The growth is 49.2% in the assay on SK-MEL-5 melanoma; 47.3% with UACC-62 melanoma; 43.8% in the assay on LOX IMVI melanoma; 64.3% in the assay with SK-MEL-28 melanoma; 77.1% with SK-MEL-2 melanoma; 63.3% with EKVX NSCLC. Also, the growth was 51.8% with SN12C renal; 34.1% with UO-31 renal; 65.7% in the assay on ACHN renal; 60% in the assay on CAKI-1 renal; -7.95% (active) in the assay with A498 renal; 37.5% in the assay with CCRF-CEM leukemia. The growth in the assay with MOLT-4 leukemia is 10.1%.
For the compound `Nc1n[nH]c2ccc([C@H]3[C@@H]4C5CCC(C5)[C@@H]4c4c(ccc5[nH]ncc45)N3S(=O)(=O)C3CC3)cc12` (some centres undefined), the growth with HCT-15 colon was 12.3%; with HT29 colon, 9.97% (active); with SNB-75 CNS, -10.3% (active); in the assay on SNB-19 CNS, 23.2%; in the assay on U251 CNS, 17.7%; in the assay on PC-3 prostate it was 28.3%. Besides, the growth in the assay on SK-MEL-5 melanoma was -22.4% (active); in the assay with UACC-62 melanoma, 32.5%; in the assay with LOX IMVI melanoma, 8.72% (active); in the assay with SK-MEL-28 melanoma it was 52.7%; with SK-MEL-2 melanoma it was 53.2%; with EKVX NSCLC, 29.8%. Besides, the growth was 29.1% in the assay on SN12C renal; 43% with UO-31 renal; 18.5% in the assay with ACHN renal; 26.2% in the assay with CAKI-1 renal; -29.2% (active) in the assay on A498 renal; 16.2% in the assay on CCRF-CEM leukemia.
Turning to `CCCCNC(=O)Oc1ccc(/C(=C(/C)Cc2ccc(OC)cc2)c2ccc(OCCN3CCCC3)cc2)cc1`, the growth is 13.5% in the assay on HCT-15 colon; -11.3% (active) in the assay with HT29 colon; 70% in the assay on SNB-75 CNS; 79.3% in the assay on SNB-19 CNS; 41.3% in the assay with U251 CNS; 60.7% in the assay on PC-3 prostate. Besides, the growth with SK-MEL-5 melanoma is 47%; with UACC-62 melanoma, 45.4%; in the assay with LOX IMVI melanoma, -66.9% (active); in the assay on SK-MEL-28 melanoma, -0.368% (active); in the assay with SK-MEL-2 melanoma, 85.2%; in the assay with EKVX NSCLC, 67.6%. Moreover, the growth is 72.6% with SN12C renal; 53.5% in the assay on UO-31 renal; 91.9% in the assay on ACHN renal; 70.5% in the assay with CAKI-1 renal; 59.6% with A498 renal; 46% with CCRF-CEM leukemia. Also, in the assay on MOLT-4 leukemia, the growth is 34.4%.
Regarding `O=C(CSc1nc2sc3c(c2c(=O)n1-c1ccccc1)CCCCC3)N/N=C/c1cccc([N+](=O)[O-])c1`, the growth is 53.8% in the assay on HCT-15 colon; 32.3% in the assay with HT29 colon; 6.05% (active) in the assay on SNB-75 CNS; 83.6% with SNB-19 CNS; 49.1% in the assay on U251 CNS; 38.5% in the assay with PC-3 prostate. For the same compound, the growth in the assay with SK-MEL-5 melanoma was 67.6%; in the assay with UACC-62 melanoma, 65.9%; in the assay with LOX IMVI melanoma, 76.5%; with SK-MEL-28 melanoma, 74%; with SK-MEL-2 melanoma, 90.2%; in the assay with EKVX NSCLC, 70.3%. Also, the growth was 66.8% in the assay on SN12C renal; 75.7% in the assay on UO-31 renal; 80.6% with ACHN renal; 60% with CAKI-1 renal; 83.7% in the assay with A498 renal; 76.6% with CCRF-CEM leukemia. Besides, the growth in the assay with MOLT-4 leukemia was 70.5%.
Turning to `CN(C)CC1CCC(CN(C)C)C1=O` (centres undefined), the growth in the assay with HCT-15 colon was 105%; with HT29 colon, 103%; in the assay with SNB-75 CNS, 102%; in the assay on SNB-19 CNS it was 102%; in the assay on U251 CNS, 102%; with PC-3 prostate it was 96.7%. For the same compound, the growth in the assay with SK-MEL-5 melanoma is 108%; in the assay on UACC-62 melanoma, 102%; in the assay on LOX IMVI melanoma, 106%; in the assay with SK-MEL-28 melanoma, 112%; in the assay with SK-MEL-2 melanoma, 96.8%; with EKVX NSCLC, 133%. For the same compound, the growth was 106% in the assay on SN12C renal; 85.4% with UO-31 renal; 110% in the assay on ACHN renal; 108% in the assay with CAKI-1 renal; 103% in the assay on A498 renal; 27.9% in the assay with CCRF-CEM leukemia.
